Experimental data as given in PubChem BioAssay AID652142 (Molecular Libraries Program, Specialized Chemistry Center, …, 2013).
The whole screen tested about 2,400 compounds, of which fewer than 10 were called active. A selection follows. A number with no mark means an inactive call. The rule behind the calls is not given here.

target: Rac GTPase-activating protein 1 (Homo sapiens) (UniProt Q9H0H5); assay: MgcRacGAP inhibitors via phosphate release, confirmation, orthogonal assay, biochemical, inorganic phosphate detection, Rac1 (AID 652142); details: MgcRacGAP/Rac1F28L GTP hydrolysis, Biomol green phosphate; stronger effect = higher value; concentration not given here
Sequence (Q9H0H5 whole entry, looked up): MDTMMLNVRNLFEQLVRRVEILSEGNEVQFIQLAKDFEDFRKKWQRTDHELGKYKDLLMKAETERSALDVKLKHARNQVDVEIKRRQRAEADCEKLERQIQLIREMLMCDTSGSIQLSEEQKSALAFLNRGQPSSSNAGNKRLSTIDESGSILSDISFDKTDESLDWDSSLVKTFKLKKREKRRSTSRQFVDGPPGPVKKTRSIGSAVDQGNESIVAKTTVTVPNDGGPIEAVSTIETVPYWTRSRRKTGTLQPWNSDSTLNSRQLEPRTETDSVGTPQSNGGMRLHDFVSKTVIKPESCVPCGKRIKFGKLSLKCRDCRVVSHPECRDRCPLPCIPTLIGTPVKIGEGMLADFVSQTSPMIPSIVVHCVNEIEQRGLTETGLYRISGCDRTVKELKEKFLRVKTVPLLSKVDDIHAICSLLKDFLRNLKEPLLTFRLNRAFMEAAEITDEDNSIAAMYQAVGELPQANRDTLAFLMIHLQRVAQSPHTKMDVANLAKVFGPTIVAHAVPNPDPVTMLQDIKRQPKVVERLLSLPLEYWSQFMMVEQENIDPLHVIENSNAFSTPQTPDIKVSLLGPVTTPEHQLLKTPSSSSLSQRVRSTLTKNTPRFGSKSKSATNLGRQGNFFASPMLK

Row | SMILES | inhibition [%]
1 | Cc1nn2cc(-c3ccc(N)cc3)nc2s1 | 22.3
2 | Oc1ccc(/C=N/Nc2ccnc3cc(Cl)ccc23)cc1O | 4.55
3 | Oc1ccc(/C=N\Nc2cc(N3CCOCC3)nc(N3CCOCC3)n2)c(O)c1 | 21.8
4 | Nc1ccc(N2CCCC2)c(S(=O)(=O)Nc2cccc(C(F)(F)F)c2)c1 | 29.9
5 | Cc1ccc(-c2cc(C(=O)N3CCN(c4ccc(O)cc4)CC3)c3ccccc3n2)cc1 | 23.8
6 | O=C(/C=C/Nc1ccc(Nc2ccccc2)cc1)c1cccs1 | 19.5
7 | C/C(=N\NC(=O)c1cccc(N/N=C(\C)c2cc(O)ccc2O)c1)c1cc(O)ccc1O | 28.1
8 | Cc1ccc(CN2CCN(Cc3ccccc3C(F)(F)F)CC2)cc1 | 17.2
9 | CCOC(=O)C1=C(COC(=O)/C=C/c2ccc(O)c(OC)c2)NC(=O)NC1C (stereo not given) | 11.2
10 | COc1cc(/C=C/C(=O)OCC(=O)N2CC3(C)CC2CC(C)(C)C3)ccc1O (stereo not given) | 33.5
11 | COc1ccc(S(=O)(=O)/N=C2\C=C(Nc3ccc(O)cc3)C(=O)c3ccccc32)cc1 | 13.5
12 | CCn1c(=S)[nH]c2sc3c(c2c1=O)CCCC3 | 10.8
13 | CCc1ccc(O)c(N=Cc2cccc(C)c2O)c1 | 23.4
14 | N=C(N)c1ccc(N=Nc2c(O)ccc3c2[nH]c2ccccc23)cc1 | 62.4
15 | CCc1ccc(O)c(N=Cc2ccccc2O)c1 | 33.5
16 | CN(C)c1ccc(C=c2c3cc(O)ccc3n3c2cc(-c2ccccc2)[n+]3C)cc1 | 83.7
17 | Oc1ccc(/C=N/Nc2cc(N3CCOCC3)nc(N3CCOCC3)n2)cc1 | 25.9
18 | Oc1ccc(/C=N/Nc2ccc(C(F)(F)F)cn2)c(O)c1 | 19.4
19 | O=S(=O)(O)c1cc(O)c(N=Nc2ccc(O)cc2O)c2ccccc12 | 24.4
20 | Oc1ccc(-c2[nH]ncc2-c2ccc(Cl)cc2)c(O)c1 | 26.7
21 | CN(C)c1ccc2c(c1)C(=NO)c1ccccc1-2 | 19.4
22 | O=C(NCc1ccco1)c1sc(=S)n2c1[nH]c(=O)c1ccccc12 | 31.8
23 | CCN(CC)c1ccc(Nc2nc(Cl)ncc2Br)cc1 | 33.2
24 | CCOc1cc(/C=N/NC(=O)CN2CCCCC2)ccc1O | 30.3

Row | SMILES | inhibition [%]
25 | CN(c1ccc(O)cc1)c1nc(-c2ccccc2)cs1 | 23.3
26 | COc1cc(/C=N/Nc2nc3ccccc3[nH]2)ccc1O | 12.2
27 | CCN(c1ccccc1)S(=O)(=O)c1ccc(N2CCN(c3ccc(O)cc3)CC2)nc1 | 27.7
28 | CCOc1cc(/C=N/NC(=O)CCCC(=O)NC2CCCCC2)ccc1O | 20.5
29 | Cc1cc(-c2ccccc2)nc(N/N=C/c2ccc(O)cc2O)n1 | 20.5
30 | Cc1c(C(=O)N/N=C/c2ccc(O)c(Br)c2)sc(N)c1C#N | 31.3
31 | Nc1ccc2nc(C3CCCCC3)[nH]c2c1 | 28.4
32 | COc1cc(/C=N/NC(=S)NC2CC3CCC2C3)ccc1O (stereo not given) | -0.0456
33 | COc1cc2c(cc1NC(=O)C(Cl)Cl)-c1ccc(NC(=O)C(Cl)Cl)cc1C2 | 13.1
34 | CSc1nc(/C=C2\C=Nc3ccccc32)c(O)n1C | 7.92
35 | Cn1c(-c2ccc(Cl)cc2)cnc1NCc1cc2c(cc1[N+](=O)[O-])OCO2 | 22.1
36 | C=CCn1c(SCC(=O)c2ccc(O)c(O)c2)nnc1-c1cccc(Cl)c1 | 29.9
37 | CN(Cc1ccccc1)Cc1c(O)ccc2ccccc12 | 23.9
38 | COc1cc(/C=N/NC(=O)CN(Cc2ccccc2)S(=O)(=O)c2ccc3c(c2)OCCO3)ccc1O | -2.68
39 | COc1cccc(CNc2ccc3[nH]c(=O)[nH]c3c2)c1OCc1ccccc1Cl | -0.282
40 | Cc1ccccc1C(OCC(O)CN1CCN(CCO)CC1)c1ccccc1 (stereo not given) | 29.2
41 | CCN1CCN(CCOc2ccc(Br)cc2C)CC1 | 23.2
42 | COc1cc(/C=N/NC(=O)NC23CC4CC(CC(C4)C2)C3)ccc1O | 35.9
43 | O=c1c2ccccc2sn1-c1ccc(Cl)cc1 | 75
44 | CC[n+]1ccc(/C=C/c2ccc(N(C)C)cc2)c2ccccc21 | 31.5
45 | COc1cc(/C=N/NC(=O)c2nnn(-c3nonc3N)c2C(C)C)ccc1O | 15.1
46 | CN1CCN(/N=C/c2nc(-c3ccccc3)n3ccccc23)CC1 | 30.1
47 | CC(=O)N1CCN(c2ccc(Nc3ncnc4c3oc3ccccc34)cc2)CC1 | 8.13
48 | CCOc1cc(/C=N/NC(=O)c2ccccc2-n2cccc2)ccc1O | 30.4

Row | SMILES | inhibition [%]
49 | CN(C)c1ccc(N=C/C=C2\N(C)c3ccccc3C2(C)C)cc1 | 22.7
50 | COc1cc(/C=N/NC(=O)c2ccc(-n3cccc3)cc2)ccc1O | 12.4
51 | COc1cc(/C=N/NC(=O)C2(O)c3ccccc3-c3ccccc32)ccc1O | 25.6
52 | COc1ccc(Oc2cn[nH]c2-c2ccc(O)cc2O)cc1 | 17.2
53 | Cc1cc(-c2ccccc2)nc(N/N=C/c2ccc(N(C)C)cc2)n1 | 23.8
54 | COc1cc(-c2nc3ccc(C)cn3c2Nc2ccc3c(c2)OCCO3)ccc1O | 21.3
55 | CCOC(=O)c1cc(NCc2cccs2)ccc1N1CCOCC1 | 30.4
56 | O=C(N/N=C/c1ccc(O)cc1)Nc1cccc2nsnc12 | 33.1
57 | CC(=O)Nc1ccc(Oc2nc(-c3ccccn3)nc3ccccc23)cc1 | 26
58 | CCCS(=O)(=O)N1CCN(CC2CC3C=CC2C3)CC1 (stereo not given) | 10.6
59 | O=c1c2ccccc2sn1-c1ccc(Cl)cc1Cl | 79.5
60 | O=[N+]([O-])c1cccc(/C=N/n2c(-c3cccnc3)n[nH]c2=S)c1 | 32.9
61 | C=CCn1c(N/N=C/c2ccc(O)cc2)nc2ccccc2c1=O | 18.4
62 | COc1cc(CCNC2=CC(=O)c3ncccc3C2=O)ccc1O | 23.7
63 | C/C(=N\Nc1ccc(S(=O)(=O)N2CCCCC2)cn1)c1ccc(O)cc1 | 27.3
64 | COc1ccccc1N=NNc1ccccc1OC | 28.7
65 | CC(C)(C)N1C(=O)c2ccc(C(=O)Nc3ccc(O)cc3)cc2C1=O | 24.3
66 | Cn1c(-c2ccc3c(c2)OCO3)cnc1NCc1ccccc1Cl | 27.7
67 | COc1cccc(Nc2nc(-c3ccc(O)cc3)cs2)c1 | 31.8
68 | C=CCn1c(=O)/c(=C/c2ccc(O)cc2)s/c1=C(/C#N)c1nnc2n1CCCCC2 | 18.2
69 | COc1ccc(CNc2ncc(-c3ccc(F)cc3)n2C)c2ccccc12 | 17.2
70 | CCOC(=O)/C(C#N)=C\c1c(OCC)n(CC)c2ccccc12 | 19.7
71 | Cc1cccc(C)c1OCCCCN1CCNCC1 | 32
72 | CC1(C)OC(=O)C(=NNc2ccc(O)cc2)C(=O)O1 | 20.7

Row | SMILES | inhibition [%]
73 | CCN(CC)S(=O)(=O)c1cccc(NC(=O)CNC2CCCCCC2)c1 | 31
74 | C#CCOCCOCCOCCNc1nc(N2CCN(C(=O)[C@H](CCCCN)n3cc([C@@H](N)CC(C)C)nn3)CC2)nc(N2CCN(C(=O)[C@H](CCCCN)n3cc([C@@H](N)CC(C)C)nn3)CC2)n1 | 39.7
75 | COc1cc(/C=C2\SC(=Nc3c(C)n(C)n(-c4ccccc4)c3=O)NC2=O)ccc1O | 22.8
76 | Nc1ccc2nc(-c3ccccc3)[nH]c2c1 | 26.8
77 | Oc1ccc(Cl)cc1C=Nc1ccc2c3c(cccc13)CC2 | 29.6
78 | Nc1ccc(-c2nc3ccc(N)cc3s2)cc1 | 22.9
79 | COc1cc2[nH]c(=S)nc(NCCc3ccc(S(N)(=O)=O)cc3)c2cc1OC | 17.7
80 | Cc1c(O)ccc(/C(Cc2ccc3ccccc3n2)=N\O)c1O | 25.3
81 | Oc1ccc(/C=N/Nc2cc(N3CCOCC3)nc(N3CCOCC3)n2)cc1O | 7.37
82 | Cc1ccccc1-c1ccc(Nc2ccc(N3CCOCC3)cc2)nn1 | 33.6
83 | CC1=NN(c2ccccc2)C(=O)/C1=C/C=C/C=C/N(C)C | 21.7
84 | Cc1ccc(C2C=NN(c3ccccc3)C2=O)cc1 (stereo not given) | -3.99
85 | S=c1[nH]c2ccccc2n2c(=S)[nH]nc12 | 23.8
86 | O=C1CCCC/C1=C\Nc1ccc(O)cc1 | 30.3
87 | O=C(Nc1ccccc1C(=O)N/N=C/c1ccc(O)cc1)c1ccccc1 | 25.8
88 | Cc1ccc(Nc2n[nH]c(=S)s2)cc1 | 23.2
89 | C#CCOCCOCCOCCNc1nc(N2CCN(C(=O)[C@H](CCCCN)n3cc([C@@H](N)C(C)CC)nn3)CC2)nc(N2CCN(C(=O)[C@H](Cc3cc4ccccc4[nH]3)n3cc([C@@H](N)C(C)CC)nn3)CC2)n1 (stereo not given in full) | 54.2
90 | Fc1ccc(CNc2ccc(N3CCN(Cc4ccccc4)CC3)cc2)cc1 | 7.97
91 | Cc1cc(SCC(=O)c2ccc(O)c(O)c2)nc2ccccc12 | 5.6
92 | COc1ccc(NC(=O)n2ncc3cc(Cl)ccc32)cc1OC | 23.6
93 | COc1ccc(C(CNC(=O)c2cc3ccccc3cc2O)N2CCOCC2)cc1 (stereo not given) | 18
94 | CC1CCCCN1Cc1c(O)ccc2c(=O)c(-c3nc4ccccc4s3)c(N)oc12 (stereo not given) | 30.4
95 | CCN(CC)CCCC(C)NC(=O)c1c(NC(=O)c2ccccc2)sc2c1CCCC2 (stereo not given) | 24.9
